High-throughput results: PubChem BioAssay, National Center for Advancing Translational Sciences (NCATS)
Tb PGK inh: blocks T. brucei phosphoglycerate kinase; PGK/GAPDH coupled, Kinase-Glo luminescence, 60 min; 0.043% of 380,000 active; Potency, µM (series often up to 57.5 µM), for inactives: top-dose activity change, negative = inhibition, most hits filed as inhibitors; AID 602233; also: potency is read from the fitted curve at half-maximal effect; % is scaled to controls: 0 for no effect and ±100 for the full control effect; nearly all actives have a fitted effect of over 60% in size
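Recombinant glycosomal PGK reaction used 1,3-bisphosphoglycerate generated in-well by GAPDH (100nM final) in 100mM TEA pH 7.6, 5mM MgCl2, 0.01% Tween-20. After 60 minutes at room temperature, ATP was read by Kinase-Glo Plus luminescence end-point.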
Pin1 inh: inhibitors of human Pin1; Q13526; AID 504891; Potency, µM (series often up to 115 µM), for inactives: at the highest dose activity, negative = inhibition, usual class: inhibitors; Pin1 FP peptide displacement, HiFluor488, 10 min; 0.009% of 390,000 active; active = well fitted inhibition curve with a large enough effect in the polarisation, with a control signal flat, not every such curve was filed as active; inconclusive = small, poorly fitted or top-dose-only effect, or effect the other way, or a change in a side signal; inactive = no such curve, though single readings can be large or run the other way; the % refers to the polarisation; also: potency is read from the fitted curve at half-maximal effect; % is scaled to controls: 0 for no effect and ±100 for the full control effect
Target sequence (Q13526 whole entry, looked up): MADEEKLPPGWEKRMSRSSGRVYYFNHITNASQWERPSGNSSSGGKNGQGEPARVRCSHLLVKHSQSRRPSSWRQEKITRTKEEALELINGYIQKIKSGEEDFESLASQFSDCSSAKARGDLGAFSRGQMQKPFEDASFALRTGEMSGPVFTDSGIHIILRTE
WRN helicase inh: inhibitors of human WRN helicase. Q14191. WRN helicase unwinding, fluorescent forked duplex, kinetic. Potency, µM (doses to about 114 µM), for the others: at the top dose activity change, negative = inhibition, usual class: inhibitors. 0.46% of 360,000 active; also: potency is read from the fitted curve at half-maximal effect; % is scaled to controls: 0 for no effect and ±100 for the full control effect; nearly all actives have a fitted effect of over 55% in size
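Kinetic fluorescence helicase assay: unwinding of a quenched forked DNA duplex (100 nM final) with 2 mM ATP final raises red fluorescence (525/598 nm). Compounds sat 15 min at room temperature with 20 nM WRN beforehand.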
PI5P4Ka inh: blocks human PI5P4K alpha kinase activity | P48426 | PI5P4Kalpha enzyme, ADP-Glo luminescence, 60 min; active compounds read low | max response, % | 1.2% of 330,000 active; active = max response of -50% or lower; inconclusive = between -30% and -50%; inactive = -30% or higher; also: value at the top dose of about 77 µM; % is scaled to controls: 0 for no effect and ±100 for the full control effect
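qHTS, 1536-well: enzyme/substrate mix, compound by pin tool, 5 microM ATP final; RT 60 min; ADP-Glo reagents 1 (45 min) then 2 (30 min); luminescence.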
GRP78 ERSR act: induces the endoplasmic reticulum stress response in human glioma cells; 0.02% of 420,000 active; Potency, µM, without a hit: at the highest dose activation, most hits filed as activators; U87-MG GRP78 promoter luciferase reporter, 16 h; also: potency is read from the fitted curve at half-maximal effect; series mostly up to about 76 µM; % of control where 0% means no effect; nearly all actives have a fitted effect of over 35% in size
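ERSR induction read as luciferase luminescence (Bright-Glo, 10 min at room temperature) in stably transfected human U87-MG glioma cells exposed to compounds for 16 h, using GRP78 as sensor.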
FEN1 inh: human FEN1 inhibition; P39748; Potency, µM (series often up to 114 µM), for inactives: top-dose activity change, negative = inhibition, most hits filed as inhibitors; Recombinant FEN1 flap cleavage, fluorescence, 15 min; 0.35% of 390,000 active; also: potency is read from the fitted curve at half-maximal effect; % is scaled to controls: 0 for no effect and ±100 for the full control effect; nearly all actives have a fitted effect of over 65% in size
Target sequence (P39748 whole entry, looked up): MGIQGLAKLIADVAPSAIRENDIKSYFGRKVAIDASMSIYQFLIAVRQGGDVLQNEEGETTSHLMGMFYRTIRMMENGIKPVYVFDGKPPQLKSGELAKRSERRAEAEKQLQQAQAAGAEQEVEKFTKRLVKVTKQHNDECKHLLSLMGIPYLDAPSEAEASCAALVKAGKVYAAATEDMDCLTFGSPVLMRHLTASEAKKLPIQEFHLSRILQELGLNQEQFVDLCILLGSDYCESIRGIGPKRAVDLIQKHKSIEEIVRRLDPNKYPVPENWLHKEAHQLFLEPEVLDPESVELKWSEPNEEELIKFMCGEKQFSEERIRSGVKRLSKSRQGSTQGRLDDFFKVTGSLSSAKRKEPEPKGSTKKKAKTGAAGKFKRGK
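Reaction started by adding substrate (50 nM final) to 10 nM enzyme after 15 min room-temperature compound preincubation. Reads at 0 and 15 min, with data normalized and fitted to a four-parameter Hill equation.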
The depositor's hits bear a star; i = inactive; ? = inconclusive; nt = not tested or not shown; [ ] = remark or other dose. Only some compounds are listed: those with a hit (about 1.3% of all), similar ones and a draw of the others. Unless noted, calls follow the shape of the dose curve; as a rule, active = well fitted curve in the direction sought with a large enough effect; inconclusive = small, poorly fitted or top-dose-only effect, or another doubt; inactive = no such curve, though single readings can be large; an effect the other way counts as inactive or inconclusive.

SMILES	Tb PGK inh	Pin1 inh	WRN helicase inh	PI5P4Ka inh	GRP78 ERSR act	FEN1 inh
CCOC(=O)CCC(=O)OC1C(OC2C(C)C(OC3CC(C)(OC)C(O)C(C)O3)C(C)C(=O)OC(CC)C(C)(O)C(O)C(C)C(=O)C(C)CC2(C)O)OC(C)CC1N(C)C (stereo not given)	nt	nt	nt	nt	-3%	nt
Cc1cccc(OCC(=O)N/N=C/C=C/c2ccco2)c1	i	1%	-26%[57.1 µM]	-76*	?	-7%
Oc1ccc(/C=N/Nc2ccnc3cc(Cl)ccc23)c(O)c1	-3%	?	?	-17	-2%	-23%
Cc1ccc(-c2csc3ncn(CC#N)c(=O)c23)cc1	-4%	29%	-12%	?	-5%	-20%
C=C(C)C(=O)Oc1ccc(N=Nc2ccc(C)cc2)ccc1=O	2.8µM*	nt	40µM*	-12	?	?
O=C(N/N=C/c1c[nH]c2ccccc12)c1cc(Cl)ccc1O	-3%	0%	-16%	-55*	1%	1%
O=C(O)C1Nc2ccc(Br)cc2C2C=CCC12 (stereo not given)	32µM*	nt	28µM*	-82*	-1%	?
O=S(=O)(c1ccc2c(c1)OCCO2)N1CCN(S(=O)(=O)c2ccc(F)c(F)c2F)CC1	nt	3%	nt	nt	nt	nt
CC(C)CN1CCc2nc(N3CCN(c4ncccn4)CC3)ncc2C1	-2%	-2%	nt	nt	2%	15%
C=C(C)C(=O)Nc1cccc(C2=NOC3(C2)C[C@@H](C(N)=O)N(C(=O)CCCCC)C3)c1 (stereo not given in full)	?	nt	40µM*	?	-4%	25µM*
O=C(CSc1nc2ccsc2c(=O)n1CC1CCC(C(=O)O)CC1)c1ccc(F)cc1 (stereo not given)	-13%	4%	-10%	-2	-1%	-17%
Cc1ccc(NC(=O)CN2C(=O)S/C(=C\c3cc(C)n(-c4ccc(C(=O)O)cc4)c3C)C2=O)cc1	-22%	?	-10%	?	4%	?
Oc1ccc(-c2cnccn2)cc1CN1CCN(C2CCCCC2)CC1	nt	nt	nt	nt	-3%	nt
O=C1C(c2ccccc2)=[N+]([O-])c2ccccc21	-8%	-7%	71µM*	-6	-13%	?
O=C(O)c1ccc2[nH]c3c(c2c1)CSCC3	-1%	?	-25%	-9	-4%	7%
COC(=O)c1c(NC(=O)COC(=O)c2ccc(NC(=O)CC#N)cc2)sc2c1CCCCC2	?	?	56µM*	-62*	-5%	?
O=C(COc1ccccc1/C=C\c1nc(O)c([N+](=O)[O-])c(=O)[nH]1)Nc1ccccc1	7%	?	?	-55*	2%	-22%
O=C(CSC(=S)N1CCCC1)c1cc(Br)cc(Br)c1O	-1%	?	56µM*	-25	9%	-15%
O=C(O)C1Nc2c(Cl)cc(Cl)cc2C2C=CCC12 (stereo not given)	25µM*	?	10µM*	-99*	-4%	22µM*
Cc1ccc(SCc2c(C(=O)N/N=C/c3ccc(C)o3)nnn2-c2nonc2N)cc1	8%	nt	-3%	-55*	-2%	nt
O=c1[nH]c(=S)[nH]nc1Cc1ccc(Cl)c(Cl)c1	7%	-1%	-16%	-76*	-1%	2%
CC(O)CN(CC(C)O)c1ccc2c(c1)Cc1cc([N+](=O)[O-])ccc1-2 (stereo not given)	-1%	?	-8%	7	-1%	5%
Cc1nc(Nc2nc(CSc3nc4ccccc4[nH]3)cc(=O)[nH]2)nc2ccccc12	-9%	3%	7%	-5	-6%	3%
O=C1CCCC2=C1C(c1ccc(O)c(O)c1)Nc1ccc3ccccc3c12 (stereo not given)	2%	?	-20%	?	1%	-8%
COC(=O)c1ccc(NC(=O)C(=O)c2cccn2C)cc1	-6%	2%	-4%	-53*	-7%	12%
SMILES	Tb PGK inh	Pin1 inh	WRN helicase inh	PI5P4Ka inh	GRP78 ERSR act	FEN1 inh
COc1ccc(C2CC(=O)Oc3ccc(O)cc32)cc1 (stereo not given)	nt	nt	nt	nt	0%	nt
Cc1ccsc1C=Nc1ccc(O)cc1	?	?	35µM*	-51*	?	-16%
COc1cc(/C=C2\C(=O)N(c3cccc(C(=O)O)c3)N=C2C)ccc1OCc1ccccc1	-9%	nt	2.7µM*	-8	1%	nt
CC1=C/C(=C(\c2cc(C)c(O)c(Br)c2)c2ccccc2S(=O)(=O)O)C=C(Br)C1=O	?	?	?	-77*	-11%	?
COc1cccc(CN2CCC3(CCC(CNC(=O)c4ccco4)O3)CC2)c1OC (stereo not given)	nt	nt	nt	nt	-1%	nt
COc1cc(/C=C2\C(=O)NN(c3ccc(C)cc3)C2=O)cc([N+](=O)[O-])c1O	-13%	?	?	-54*	-4%	-5%
CN(Cc1ccccc1)c1ccc(C=O)cc1	nt	nt	nt	nt	-3%	-8%
COc1ccc2ccccc2c1CN1CCOc2ccc(CN3CCN(CCO)CC3)cc2C1	nt	nt	nt	nt	-4%	nt
COCCCCOc1cc2nc(N3CCCN(C)CC3)nc(NC3CCN(C)CC3)c2cc1OC	nt	nt	nt	nt	nt	45µM*
CCc1ccc(/C=C(/C#N)C(N)=S)s1	3%	1%	0%	-1	-2%	11%
CN(C)CCNC(=O)c1cccc2nc3c(ccc4ccccc43)nc12	0%	0%	?	21	?	13µM*
COC(=O)C1CCN(Cc2ccc3c(c2)CN(C(=O)c2cc(C4CC4)on2)CCO3)CC1	nt	nt	nt	nt	0%	nt
Cn1c(=O)[nH]c(NCCc2ccc(O)cc2)c([N+](=O)[O-])c1=O	-9%	0%	-35%	-71*	-3%	4%
Cc1ccc(NC(=O)Cn2ncc(Cl)c(Cl)c2=O)cc1S(=O)(=O)N1CCCCC1	-1%	-1%	-8%	-58*	-16%	-12%
Cc1nc(C)n(CC(=O)NCC2Cc3cc(-c4cccc(OC(F)(F)F)c4)ccc3O2)n1 (stereo not given)	nt	nt	nt	nt	0%	nt
O=C(CNC(=O)c1ccc([N+](=O)[O-])cc1)OC(C(=O)Nc1cc(C(F)(F)F)ccc1Cl)c1ccccc1 (stereo not given)	nt	4%	nt	nt	nt	nt
COCC(C)NCc1cc2ccc(OC)cc2nc1N1CCN(c2ccc(F)cc2)CC1 (stereo not given)	nt	nt	nt	nt	-8%	nt
O=C1C=CC(=O)N1CCCCCCCCCCN1C(=O)C=CC1=O	2%	5%	3.2µM*	-51*	-11%	11%
O=C(O)Cc1sc(-c2ccccc2)nc1-c1ccccc1	-11%	0%	-7%	2	-1%	4%
CCOc1cc(C2NC(=O)c3c(sc4c3CCN(C)C4)N2)ccc1OC(=O)c1ccccc1Cl (stereo not given)	-8%	?	nt	nt	-4%	89µM*
CC(=O)C[C@H]1[C@H](O[C@H]2[C@H](OC(C)C(=O)N[C@@H](C)C(=O)N[C@H](CCC(=O)N[C@@H](CCCCN)C(=O)N[C@H](C)C(=O)O)C(N)=O)[C@@H](NC(=O)O)C(O)O[C@@H]2CO)O[C@H](CO)[C@@H](O)[C@@H]1O (stereo not given in full)	nt	nt	nt	nt	-3%	nt
CCNC1=C(Cl)C(=O)c2ccccc2C1=O	1%	-5%	-15%	-11	3%	13%
Cc1ccsc1CN(C)c1ncnc2ccc(-c3ccc4c(c3)OCO4)cc12	nt	14%	nt	nt	nt	nt
Cc1cc(N2C(=O)c3ccccc3C2=O)no1	nt	3%	nt	nt	nt	nt
COc1cc(=O)n2c(c1C(=O)N(C)Cc1nccs1)CCN(Cc1c(F)ccc(F)c1F)CC2	nt	nt	nt	nt	-4%	nt
COc1cccc(NC(=O)C(OC(=O)CNC(=O)c2ccccc2)c2ccccc2)c1 (stereo not given)	nt	-7%	nt	nt	nt	nt
